High-throughput results: PubChem, The Scripps Research Institute Molecular Screening Center
Compounds with a hit are over-represented: about 1.8% of the library has one in this group of screens.
Fam108B counter: Fam108B inhibition, counter-screen for RBBP9 inhibitors; recombinant Fam108B, FP-Rh probe fluorescence polarization; inhibition, % at 9.51 µM; 300,000 tested, 0.33% active;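 active means inhibition above the screen mean inhibition plus 3 SD, computed separately per campaign, cut at about 18% in these data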;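 further: inhibitors lower polarization as less probe binds the enzyme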
GSTO1 counter: blocks human GSTO1 in RBBP9 counter-screen. inhibition, % at 5.96 µM. 300,000 tested, 1.1% active. recombinant GSTO1, activity-based probe fluorescence polarization. P78417;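 active means inhibition above the campaign mean inhibition plus 3 SD, cut at about 35% in these data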;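 further: 0% = GSTO1-1 with DMSO and 100% = wells lacking GSTO1-1 enzyme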
Target sequence (P78417 whole entry, looked up): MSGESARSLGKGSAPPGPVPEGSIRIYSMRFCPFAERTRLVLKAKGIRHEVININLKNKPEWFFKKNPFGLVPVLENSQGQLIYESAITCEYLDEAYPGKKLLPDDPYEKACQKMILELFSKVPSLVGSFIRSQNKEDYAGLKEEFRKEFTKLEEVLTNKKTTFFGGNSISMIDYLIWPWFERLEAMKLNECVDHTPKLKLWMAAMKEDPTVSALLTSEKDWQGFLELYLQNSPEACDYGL
LYPLA2 counter: LYPLA2 (human) inhibition in PME1 counter-screen; O95372; recombinant LYPLA2, FP-Rh probe fluorescence polarization; inhibition, % at 5.9 µM; 320,000 tested, 0.38% active; AID 2177;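 active means inhibition above the screen-wide mean plus 3 SD, limit set per campaign, cut at about 26% in these data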;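 further: 0% = LYPLA2 with DMSO and 100% = wells lacking LYPLA2 enzyme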
PAD4 FP inh: blocks human protein arginine deiminase 4. inhibition, % at 6.36 µM. recombinant PAD4, RCA probe fluorescence polarization. AID 485272. 330,000 tested, 0.41% active. Q9UM07;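 active means percent inhibition above a cutoff equal to the mean of all tested compounds plus 3 SD, cut at about 15% in these data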;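 further: 0% = PAD4 with RCA probe and DMSO and 100% = probe without PAD4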
PME-1 primary: PME-1 (human) inhibition; Q9Y570; recombinant PME-1, FP-Rh probe fluorescence polarization; inhibition, % at 5.9 µM; 320,000 tested, 0.53% active;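 active means inhibition above the campaign mean of all compounds plus 3 SD, cut at about 26% in these data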;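 further: competitive labeling of PME-1 active site by serine hydrolase directed probe; 0% = PME-1 with DMSO and 100% = wells lacking PME-1 enzyme; inhibitors block probe labeling so polarization falls and inhibition rises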
Target sequence (Q9Y570 whole entry, looked up): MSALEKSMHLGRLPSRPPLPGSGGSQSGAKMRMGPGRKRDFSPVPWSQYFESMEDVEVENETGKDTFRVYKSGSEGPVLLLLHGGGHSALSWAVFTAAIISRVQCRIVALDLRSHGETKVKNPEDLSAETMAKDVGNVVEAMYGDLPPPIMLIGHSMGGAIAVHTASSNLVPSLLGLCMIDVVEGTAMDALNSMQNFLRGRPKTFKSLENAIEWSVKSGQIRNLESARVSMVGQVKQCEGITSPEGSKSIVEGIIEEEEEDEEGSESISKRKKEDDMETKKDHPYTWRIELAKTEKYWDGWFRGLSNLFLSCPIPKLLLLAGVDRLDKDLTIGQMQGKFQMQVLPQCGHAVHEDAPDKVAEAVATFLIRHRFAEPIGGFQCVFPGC
LYPLA1 counter: LYPLA1 (human) inhibition in PME1 counter-screen; 320,000 tested, 0.16% active; recombinant LYPLA1, FP-Rh probe fluorescence polarization; O75608; inhibition, % at 5.9 µM;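 active means inhibition above the mean of all tested compounds plus 3 SD, set per campaign, cut at about 14% in these data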;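 further: inhibitors block serine hydrolase probe labeling of LYPLA1 so polarization falls; 0% = enzyme with DMSO and 100% = wells lacking LYPLA1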
PAD4 FP conf: PAD4 (human) inhibition, confirmed | shares compounds with PAD4 FP inh | recombinant PAD4, RCA probe fluorescence polarization | inhibition, % at 6.36 µM | 1,200 tested, 28% active | AID 488796;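 active means mean inhibition across replicates above the hit cutoff set by the earlier primary screen, cut at about 15% in these data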;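 further: inhibitors block active-site labeling by the probe so polarization falls; 0% = PAD4 with probe and DMSO and 100% = probe without PAD4 enzyme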
Active calls of the source: *; / = no result given.

SMILES	Fam108B counter	GSTO1 counter	LYPLA2 counter	PAD4 FP inh	PME-1 primary	LYPLA1 counter	PAD4 FP conf
O=C(N/N=C/c1ccc([N+](=O)[O-])o1)c1cn(-c2ccccc2)nc1-c1ccc(Cl)cc1	-3	-2	-3	-1	-1	-8	/
Cc1nc2scc(C)n2c(=O)c1S(=O)(=O)N1CCN(c2cccc(C(F)(F)F)c2)CC1	-1	0	-2	-2	0	-2	/
Cc1noc(NS(=O)(=O)c2ccc(NC(=O)CSc3nc4ccccc4s3)cc2)c1C	1	1	2	19*	5	-1	-5
O=C(Nc1nccs1)C1CC=CCC1 (stereo not drawn)	2	4	6	1	-2	5	/
CCCC(=O)Nc1ccc(Br)c(Cl)c1	8	-5	-3	15*	0	2	11
NC1=NC(=O)/C(=C/c2ccc(Br)cc2)S1	1	-3	10	0	3	0	/
O=C(NCCN1CCN(c2cccc(Cl)c2)CC1)Nc1ccccc1	1	9	12	-1	7	4	/
O=C1CC(c2ccccc2)Oc2cc(O)cc(O)c21 (stereo not drawn)	-1	12	9	5	5	-3	/
O=C(O)c1ccc([N+](=O)[O-])c2c1C(=O)c1ccccc1C2=O	1	18	2	-4	10	0	/
NC(=O)c1nsc(C(=O)N(Cc2ccco2)C(C(=O)NCc2ccc(F)cc2)c2ccc(O)cc2)c1N (stereo not drawn)	-3	1	-2	2	4	-2	/
COCCn1cnc2c1c(=O)n(Cc1ccc(C#N)cc1)c(=O)n2Cc1ccccc1	3	9	3	20*	0	6	2
O=C(CN1C(=O)c2ccccc2C1=O)c1ccccc1	-5	10	6	-7	3	0	/
COc1cc(/C=C/C(=O)OCC(=O)N(C)Cc2ccccc2)cc(OC)c1OC	/	/	/	26*	/	/	-5
Cc1ccc(S(=O)(=O)N(C)c2ccc(OCC(=O)Nc3ccc(C(=O)N(C)C)cc3)cc2)cc1C	/	/	9	0	3	0	/
Cc1ccc(S(=O)(=O)CCSc2cccc(C(=O)Nc3ccccc3C(=O)O)c2)cc1	-7	-42	2	19*	36*	-4	36*
COC(=O)CCCC1=CC2=CC(=O)C(C)(OC(=O)c3ccco3)C(=O)C2=CO1 (stereo not drawn)	6	30	5	15	5	2	/
COc1cc(/C=N/NC(=O)c2cc(C3CC3)[nH]n2)ccc1O	3	5	7	-1	11	0	/
COc1ccc(-n2sc3ccc(F)cc3c2=O)cc1	/	/	4	31*	6	-1	30*
Cc1cccc2c1N(C(=O)c1ccco1)C(C)(C)c1ssc(=S)c1-2	1	-5	-2	15*	5	0	15
COc1cccc(N2C(=O)CC(Nc3ccc(N4CCOCC4)cc3)C2=O)c1 (stereo not drawn)	-5	7	3	31*	5	-1	2
Cc1cccc(CCNC(=O)Cc2ccc(NC3=NC4CS(=O)(=O)CC4S3)cc2)c1 (stereo not drawn)	-1	1	-1	-4	-1	-3	/
O=C1CCCC(O)=C1N=Nc1c(Cl)cc(Cl)cc1Cl	5	18	22	36*	15	10	1
COc1ccc(NC(=O)CN(C)C(=O)c2cccc(S(=O)(=O)Nc3ccccc3Cl)c2)cc1	-1	1	-1	0	-2	1	/
COC1=C(Nc2ccc(OC)cc2)C(=O)c2ccccc2C1=O	5	17	13	-15	11	5	/
CCC(=O)Oc1ccc(-c2cnc3ccccc3n2)cc1	5	0	2	20*	-3	-3	9
SMILES	Fam108B counter	GSTO1 counter	LYPLA2 counter	PAD4 FP inh	PME-1 primary	LYPLA1 counter	PAD4 FP conf
O=C(Nc1ccccc1)C(=O)Nc1cccnc1	2	-11	8	18*	-3	3	5
NC(=O)c1nn(Cc2ccccc2)c(=O)c2ccccc12	1	7	1	-2	4	-4	/
O=C(O)c1[nH]c2ccccc2c1-c1ccccc1	1	4	-6	104*	-9	-3	4
O=C(Nc1cccc(-c2cnc3ccccc3n2)c1)c1ccco1	-5	-2	-6	-2	-5	-4	/
O=C(N[C@H](C(=O)O)c1ccccc1)C1CCC(Cn2nnc3ccccc3c2=O)CC1 (stereo partly drawn)	-4	-7	6	3	-1	-1	/
CS(=O)(=O)c1cccc(C(=O)Nc2cccc(-c3nc4ccccc4[nH]3)c2)c1	-8	-23	-22	20*	-22	-18	16*
CCC(C)(C)NC(=O)C(c1ccc(F)cc1)N(Cc1ccco1)C(=O)c1snc(C(N)=O)c1N (stereo not drawn)	-2	7	4	16*	-6	2	3
CCCS(=O)(=O)c1cn2cccc(N)c2c1S(=O)(=O)CCC	5	15	5	18*	0	2	7
Cc1ccc2sc(C)[n+](CCC(C)S(=O)(=O)[O-])c2c1 (stereo not drawn)	2	3	0	8	6	0	/
CCCCN1C(=O)Nc2ccccc2S1=O (stereo not drawn)	3	13	-1	16*	1	5	10
CC(=O)N1CCOc2ccc(S(=O)(=O)N3CCC(C(=O)NCc4ccc(C)cc4)CC3)cc21	6	-3	-1	0	6	-4	/
CCOC(=O)CN(C(=O)COc1nc(-c2ccccc2)cc(C)c1C#N)c1ccccc1C	-5	-1	4	20*	5	2	-8
COc1cccc2sc(Nc3nnc(-c4ccccc4Cl)o3)nc12	5	-28	-1	-5	22	4	/
O=C(CSc1ccccn1)N1CCN(c2ncc(C(F)(F)F)cc2Cl)CC1	-2	-1	-8	1	-3	5	/
COc1ccc(-c2cc(C(=O)Nc3c(C)nn(Cc4ccccc4Cl)c3C)no2)cc1OC	-5	-3	4	0	-9	-1	/
Cc1c(NC(=O)C(C)OC(=O)c2cc(-c3cccc4ccccc34)nc3ccccc23)c(=O)n(-c2ccccc2)n1C (stereo not drawn)	4	8	13	19*	12	5	4
COc1ccc2c(C)cc3n[nH]c(=S)n3c2c1	0	3	1	22*	-4	0	16*
CCOc1cc(C=C(C#N)C#N)ccc1Oc1ccc([N+](=O)[O-])cn1	1	-3	7	-1	-2	-4	/
